According to PubChem BioAssay AID602410 (Johns Hopkins Ion Channel Center, 2012):
Among all 340,000 compounds or so, about 2,800 (0.82%) were called active.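 The calls were made as follows: active = B-score under library mean minus 4 SD, starting fluorescence ratio at most library mean plus 5 SD; inactive = the rest.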 This excerpt belongs to a sample that is enriched for actives.

target: Potassium channel subfamily K member 3 (Homo sapiens) (UniProt O14649); assay: blockers of TASK1 two-pore potassium channel – CHO cells, FluxOR thallium flux, B-score, primary screen (AID 602410); conditions: CHO-KCNK3 thallium flux, FluxOR fluorescence, at 10 µM; hits give low values;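 as to B-score: more negative B-score means stronger inhibition of thallium flux through KCNK3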
Sequence (O14649 whole entry, looked up): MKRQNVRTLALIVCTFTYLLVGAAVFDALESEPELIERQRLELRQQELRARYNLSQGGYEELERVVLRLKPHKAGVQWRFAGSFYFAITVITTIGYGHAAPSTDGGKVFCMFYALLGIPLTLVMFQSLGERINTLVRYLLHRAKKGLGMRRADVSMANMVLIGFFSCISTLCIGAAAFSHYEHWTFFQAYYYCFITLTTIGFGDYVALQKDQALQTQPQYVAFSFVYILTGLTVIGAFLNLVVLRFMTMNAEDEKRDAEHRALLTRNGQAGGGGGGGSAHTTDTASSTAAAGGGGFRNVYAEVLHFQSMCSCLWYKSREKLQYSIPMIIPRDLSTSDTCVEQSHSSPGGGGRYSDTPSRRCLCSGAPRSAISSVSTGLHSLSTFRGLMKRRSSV

Structure (SMILES)	B-score
Cn1c(SCC(=O)N2CCCC2)nnc1-c1cccs1	inactive
c1ccc2c(NC3C4CC5CC(C4)CC3C5)nc(N3CCOCC3)nc2c1 (configuration not stated)	-9.5 (active)
COC(=O)c1ccc(C)c(NC(=O)C2CC(=O)N(C3CCCC(C)C3C)C2)c1 (configuration not stated)	inactive
O=S(=O)(NC1CCCCC1N1CCCCC1)c1ccc(Cl)cc1 (configuration not stated)	inactive
C=CCSc1nsc(NC(=O)Nc2cccc(C(C)=O)c2)n1	-9.78 (active)
O=[N+]([O-])c1ccc2c(c1)Nc1nc3ccccc3nc1N2	inactive
COc1ccc(OC)c(NC(=O)c2sc3nc(C)cc(C)c3c2N)c1	inactive
CCN(C[C@H]1N[C@@](CC)(C(=O)OC)[C@H]2C(=O)N(Cc3ccccc3)C(=O)[C@@H]12)S(=O)(=O)c1ccccc1	inactive
CCC1CCCCN1C(=S)NC(=O)c1ccco1 (configuration not stated)	inactive
Cc1cc2oc(=O)cc(CN(C)Cc3ccc(OC(F)F)cc3)c2cc1Cl	-10.4 (active)
O=C(NCCc1ccccn1)c1nc(Cn2cc([N+](=O)[O-])cn2)no1	inactive
COC(=O)c1ccc2c(=O)n(CCN3CCOCC3)c(SCC(=O)Nc3cccc(OC)c3)nc2c1	inactive
O=[N+]([O-])c1cc2ccccc2nc1-c1ccccc1	inactive
CS(=O)(=O)N(CC(=O)N1CCc2ccccc2C1)c1ccc(Br)cc1	inactive
S=C(Nc1cccc(Br)c1)N1CCn2cccc2C1c1cccnc1 (configuration not stated)	-9.52 (active)
CCCCCc1nnc(NC(=O)c2ccc(=O)n(C)n2)s1	inactive
O=C(Nc1ccccc1N1CCCC1)c1ccc(F)c(S(=O)(=O)N2CCOCC2)c1	inactive
CCN(CC(=O)NCc1ccc(Cl)cc1)C(=O)CSc1ccccc1	inactive
COC(=O)CN1C(=O)[C@H]2[C@@H](/C=C/c3ccccc3)N3C(=O)CN(CC4CC4)C(=O)[C@@]3(Cc3ccccc3)[C@H]2C1=O	inactive
C=C(C)c1cccc(C(C)(C)NC(=O)N2CCN(c3ncccn3)CC2)c1	inactive
CCC(C)(C)n1nnnc1C(c1cccs1)N1CCN(c2nc3ccccc3s2)CC1 (configuration not stated)	-9.57 (active)
COc1ccc(S(=O)(=O)c2c[nH]c(=S)[nH]c2=O)cc1Cl	inactive
Cc1c(S(=O)(=O)NC(C)c2ccccc2)c(=O)n(C)c(=O)n1C (configuration not stated)	inactive
Cc1nnc(C)c2c(C)n(N)c(C)c12	inactive
CCSc1nsc(NC(=O)Nc2cccc(C(C)=O)c2)n1	inactive
CCOC(=O)CSc1nc2c(c(=O)n(Cc3ccccc3Cl)c(=O)n2C)n1C	inactive

Structure (SMILES)	B-score
COc1ccc(-c2cc(C(=O)N(C)CC(=O)Nc3ccccc3Cl)c3ccccc3n2)cc1OC	inactive
O=C(c1cc(-c2cccc(O)c2)on1)N1CCc2ccccc2C1	inactive
CN1CCN(CCCNC(=O)c2cc3c(=O)oc4ccccc4c3s2)CC1	inactive
Cc1cc(Br)ccc1NC(=O)c1sc2ncn(CC(=O)N3CCN(c4ccccn4)CC3)c(=O)c2c1C	inactive
O=C(O)/C=C\C(=O)Nc1ccc(OCc2ccccc2)cc1	inactive
COc1ccccc1OCC(=O)Nc1ccccc1C(=O)NC1CC1	inactive
O=C1c2ccccc2C(O)N1Cc1ccccc1Cl (configuration not stated)	inactive
Cc1cc(=O)oc2c(C)c(OC(C)C(=O)NC3CCN(Cc4ccccc4)CC3)ccc12 (configuration not stated)	inactive
CC1=C[C@H]2Cc3cc(C)cc(C)c3S(=O)(=O)[C@@H]2C=C1	inactive
Cc1ccccc1NC(=O)Nc1ccccc1N1CCCCC1	inactive
O=C(NNC1=C(C(=O)C(F)(F)F)CCC1)c1ccncc1	inactive
CC(=O)C1=C(C)NC(C)=C(C(C)=O)C1c1cn(-c2ccccc2)nc1-c1cccs1	inactive
O=C(NCCCO)c1cc2c([nH]c3ccccc32)c(-c2ccc(F)cc2)n1	inactive
COc1ccccc1-c1c(C#N)c(N)nc2c1CCC2	inactive
CCOc1c(Br)cc(/C=C2\C(=O)N(CCC#N)N=C2C)cc1OC	inactive
CCN1CCN(CCNC(=O)c2ccc(/C=C3/Sc4ccccc4N(Cc4cccc(C)c4)C3=O)cc2)CC1	-11.5 (active)
COc1ccc2sc(-c3ccc(N(C)C)cc3)c(C#CCO)c2c1	inactive
Cc1ccc(NC(=O)COc2ccc(/C=N\NC(=O)c3cccnc3)cc2)cc1C	inactive
Cc1cccc(C(=O)OC(C)CN2CCN(C)CC2)c1 (configuration not stated)	inactive
CC(NCc1cccs1)C(=O)Nc1cc(Cl)cc(Cl)c1 (configuration not stated)	-9.85 (active)
Cc1ccc(O)c(CNc2nc3ccccc3[nH]2)c1	inactive
CC(=O)N1CC[n+]2c(-c3ccc([N+](=O)[O-])cc3)csc21	inactive
Cc1ccc(OCCC(=O)Nc2ccc(S(=O)(=O)Nc3nccs3)cc2)cc1	inactive
COc1ccc(Cl)cc1NC(=O)CN(C)C(=O)c1cc(-c2cccs2)nn1-c1ccccc1	inactive
COc1ccc(C(=O)CSc2nnnn2C)c(OC)c1	inactive
CSCc1cc(N(C)C)nc(SCc2ccc(Cl)cc2Cl)n1	-9.62 (active)

Structure (SMILES)	B-score
CCOc1ccc(CCNC(=O)COC(=O)c2ccc(F)c(S(=O)(=O)N3CCOCC3)c2)cc1OCC	inactive
c1ccc2c(NCC3CCCO3)nc(-c3ccncc3)nc2c1 (configuration not stated)	inactive
CN1c2ccc(C=O)c3c(C=O)ccc(c23)N(C)C1(C)C	-11.3 (active)
COc1ccccc1N1CCN(/N=C\C(Br)=C\c2ccccc2)CC1	-9.41 (active)
NNC(=O)c1cccc(COCC(F)(F)C(F)F)c1	inactive
CN(CCNC(=O)c1cc2c(-c3ccccc3F)nn(C)c2s1)C1CCCCC1	inactive
Cc1ccc(S(=O)(=O)N2CCN(CC(=O)N/N=C/c3ccc(Br)s3)CC2)cc1	inactive
CC1(C)Cc2c(sc(NC(=O)C(=O)N3CCOCC3)c2C#N)CO1	inactive
CC1CCN(S(=O)(=O)c2ccc(NC(=O)C3CC(=O)N(c4ccccc4)C3)cc2)CC1 (configuration not stated)	inactive
Cc1cc(NC(=O)C(C)SCC(=O)Nc2ccccc2N2CCCCC2)no1 (configuration not stated)	inactive
Cn1cc(Cl)c(C(=O)NNC(=S)Nc2cccc(Cl)c2)n1	inactive
FC(F)(F)c1cccc(Cc2noc(CN3CCC(N4CCCCC4)CC3)n2)c1	inactive
C[C@H](O)[C@@H]1C(=O)N2CCc3ccc(N4CCOCC4)cc3[C@@H]2C[C@@H]1N(C)C(=O)C(C)(C)C	inactive
O=C(C1CC(=O)N(c2ccc(Br)cc2)C1)N1CCCC1 (configuration not stated)	inactive
COC(=O)c1ccccc1Sc1c(/C=N/OCc2ccc(Cl)cc2)c(C(F)(F)F)nn1C	inactive
CCOc1ccc(CN(Cc2ccco2)C(c2cccs2)c2nnnn2C(C)(C)C)cc1 (configuration not stated)	-10.5 (active)
Cc1nn(C)c(Oc2ccc(Cl)cc2)c1C=O	inactive
COc1ccc(CNCCCn2cnc3c(OCc4ccccc4)ncnc32)cc1	inactive
O=C(Nc1cccnc1)c1cc([N+](=O)[O-])ccc1Cl	inactive
Cc1cccc(NC(=O)c2sc3nc4c(c(-c5ccco5)c3c2N)CCC4)c1	-11.4 (active)
O=C1Nc2ccc(Br)cc2/C1=N/N=C/C1=C(N2CCOCC2)C(=C\c2ccccc2)/CC1	inactive
O=C(CSc1nc(Nc2ccccc2)nc(N2CCOCC2)n1)Nc1cc(Cl)ccc1O	-11.6 (active)
COc1ccc(C2NCCCC2c2ccccc2)cc1 (configuration not stated)	inactive
CCCCCOc1ccc(/C=C/C(=O)NCCc2nc3ccccc3[nH]2)cc1OC	inactive
Cc1ccc(SCC(=O)Nc2ccc3c(c2)OCCO3)cc1	inactive
NS(=O)(=O)c1ccc(NC(=O)/C=C/c2ccccc2Cl)cc1	inactive

Structure (SMILES)	B-score
O=C1c2ccccc2C2=Nc3ccccc3SC(c3ccccc3F)C12 (configuration not stated)	-12.4 (active)
Cc1ccc(CSc2nsc(C)c2C#N)cc1	inactive
CCOC(=O)C1CCN(C(=O)C2CCN(S(=O)(=O)CC)CC2)CC1	inactive
O=S(=O)(Nc1ccc(O)c2ccccc12)c1ccc(OC(F)(F)F)cc1	inactive
CCn1c(CSc2nncn2-c2ccc(OC)cc2)nc2cc(S(=O)(=O)N(C)C)ccc21	inactive
O=C1OC(Oc2ccc(Br)cc2)(c2ccccc2)c2ccccc21 (configuration not stated)	-10.1 (active)
CC(C)n1c(O)c(N=Nc2ccccn2)c2ccccc21	inactive
COc1ccccc1N1CCN(c2ncnc3sc(C)c(-c4ccccc4)c23)CC1	-14.3 (active)
CC(=O)Nc1ccc(S(=O)(=O)NCCC(=O)N2CCN(c3ccccc3Cl)CC2)cc1	inactive
CC(Oc1ccccc1[N+](=O)[O-])C(=O)N/N=C/c1ccoc1 (configuration not stated)	inactive
O=C(c1cccc(S(=O)(=O)Nc2ccccc2Cl)c1)N1CCN(C(=O)c2ccco2)CC1	inactive
O=C(CNCCC1=CCCCC1)Nc1ccccc1N1CCCCCC1	-12.6 (active)
COc1ccc(NC(=O)c2sccc2SCC#N)cc1	inactive
CN(c1ccccc1)S(=O)(=O)c1cccc(NC(=O)Cc2c(F)cccc2Cl)c1	inactive
CN1CCc2ccccc2C1Cc1ccccc1NC(=O)c1sc2ccccc2c1Cl (configuration not stated)	-9.31 (active)
Cc1cc(C)c(NC(=O)C[N+](C)(C)CC(O)COc2cccc3ccccc23)c(C)c1 (configuration not stated)	inactive
C=CCn1cc(Cl)cc(C(=O)Nc2ccccc2)c1=O	inactive
CCCN1Cc2cccc(C(=O)Nc3ccc(S(=O)(=O)N4CCCCCC4)cc3)c2C1=O	inactive
O=C(CCl)N(Cc1cccc([N+](=O)[O-])c1)c1cccc(Cl)c1	inactive
CC[C@]1(C(=O)OC)[C@H]2C(=O)N(Cc3ccccc3)C(=O)[C@H]2[C@H]2CN=C(SCc3ccc(C#N)cc3)N21	inactive
COc1ccc(Oc2cn[nH]c2-c2ccc(OC)cc2O)cc1	inactive
COc1ccc(C(CCNCc2ccccc2F)c2ccc(F)cc2)cc1 (configuration not stated)	inactive
Cc1nc(N2CCN(c3ccccn3)CC2)c2c(C)c(C(=O)Nc3ccc(F)c(Cl)c3)sc2n1	-12 (active)
O=C(/C=C/NNC(=O)c1cccc(Br)c1)c1ccccc1	-9.94 (active)
